Experimental findings from ChEMBL document CHEMBL1961873, “Compounds: GSK PKIS; Assays: Nanosyn kinase panel” (2012) are described below.

Assay [1] deals with T1, Serine/threonine-protein kinase D2 (Homo sapiens) (UniProt Q9BZL6).
T1 sequence (whole entry): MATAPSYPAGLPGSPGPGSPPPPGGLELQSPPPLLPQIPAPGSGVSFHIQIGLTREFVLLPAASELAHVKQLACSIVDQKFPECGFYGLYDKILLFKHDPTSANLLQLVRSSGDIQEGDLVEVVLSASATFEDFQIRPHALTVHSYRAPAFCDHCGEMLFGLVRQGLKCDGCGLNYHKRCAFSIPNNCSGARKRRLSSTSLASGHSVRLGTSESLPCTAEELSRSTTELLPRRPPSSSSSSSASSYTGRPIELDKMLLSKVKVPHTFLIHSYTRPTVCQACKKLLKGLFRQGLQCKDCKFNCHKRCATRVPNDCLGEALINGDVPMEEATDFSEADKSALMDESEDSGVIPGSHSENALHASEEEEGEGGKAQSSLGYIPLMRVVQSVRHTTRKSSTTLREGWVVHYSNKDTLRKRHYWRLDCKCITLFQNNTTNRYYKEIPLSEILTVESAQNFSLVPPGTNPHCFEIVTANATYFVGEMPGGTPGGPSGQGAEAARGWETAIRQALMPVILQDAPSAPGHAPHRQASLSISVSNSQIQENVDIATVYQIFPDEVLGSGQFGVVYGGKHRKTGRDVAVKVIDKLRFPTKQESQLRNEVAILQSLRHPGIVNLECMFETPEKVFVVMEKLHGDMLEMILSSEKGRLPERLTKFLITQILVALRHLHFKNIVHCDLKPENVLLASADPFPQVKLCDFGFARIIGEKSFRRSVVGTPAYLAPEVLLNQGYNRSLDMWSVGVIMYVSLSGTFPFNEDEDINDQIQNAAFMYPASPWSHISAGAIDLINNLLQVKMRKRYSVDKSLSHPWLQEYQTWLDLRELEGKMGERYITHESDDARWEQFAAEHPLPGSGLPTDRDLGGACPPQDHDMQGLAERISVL
The following applies: at 1 µM.

In assay [2] the target is T2, Serine/threonine-protein kinase D3 (Homo sapiens) (UniProt O94806).
T2 sequence (whole entry): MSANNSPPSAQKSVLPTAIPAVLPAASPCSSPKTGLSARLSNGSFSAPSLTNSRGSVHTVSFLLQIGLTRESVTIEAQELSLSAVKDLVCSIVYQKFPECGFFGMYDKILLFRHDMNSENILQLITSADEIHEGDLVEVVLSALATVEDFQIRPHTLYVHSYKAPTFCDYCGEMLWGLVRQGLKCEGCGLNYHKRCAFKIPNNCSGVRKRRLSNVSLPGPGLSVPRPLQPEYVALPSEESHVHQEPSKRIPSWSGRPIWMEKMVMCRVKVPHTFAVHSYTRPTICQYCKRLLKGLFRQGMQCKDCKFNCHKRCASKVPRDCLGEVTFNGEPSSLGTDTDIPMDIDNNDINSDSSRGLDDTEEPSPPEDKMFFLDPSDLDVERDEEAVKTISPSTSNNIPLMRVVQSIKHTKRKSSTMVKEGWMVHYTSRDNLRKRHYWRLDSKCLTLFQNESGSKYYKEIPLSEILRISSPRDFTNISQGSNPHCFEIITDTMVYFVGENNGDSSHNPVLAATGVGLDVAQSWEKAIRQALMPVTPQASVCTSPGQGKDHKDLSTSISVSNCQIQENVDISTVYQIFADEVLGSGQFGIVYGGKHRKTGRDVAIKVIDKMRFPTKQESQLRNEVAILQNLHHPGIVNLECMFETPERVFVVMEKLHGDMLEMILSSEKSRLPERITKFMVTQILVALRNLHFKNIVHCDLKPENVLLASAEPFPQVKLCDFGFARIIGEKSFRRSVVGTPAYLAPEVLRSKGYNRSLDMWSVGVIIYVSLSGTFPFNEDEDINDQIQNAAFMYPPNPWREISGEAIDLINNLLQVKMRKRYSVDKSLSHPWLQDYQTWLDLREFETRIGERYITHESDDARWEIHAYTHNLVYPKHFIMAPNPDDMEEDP
Conditions: at 0.1 µM.

In assay [3] the target is T2, Serine/threonine-protein kinase D3 (Homo sapiens). Conditions: at 1 µM.
The target of assay [4] is T3, cGMP-dependent protein kinase 1 (Homo sapiens) (UniProt Q13976).
T3 sequence (whole entry): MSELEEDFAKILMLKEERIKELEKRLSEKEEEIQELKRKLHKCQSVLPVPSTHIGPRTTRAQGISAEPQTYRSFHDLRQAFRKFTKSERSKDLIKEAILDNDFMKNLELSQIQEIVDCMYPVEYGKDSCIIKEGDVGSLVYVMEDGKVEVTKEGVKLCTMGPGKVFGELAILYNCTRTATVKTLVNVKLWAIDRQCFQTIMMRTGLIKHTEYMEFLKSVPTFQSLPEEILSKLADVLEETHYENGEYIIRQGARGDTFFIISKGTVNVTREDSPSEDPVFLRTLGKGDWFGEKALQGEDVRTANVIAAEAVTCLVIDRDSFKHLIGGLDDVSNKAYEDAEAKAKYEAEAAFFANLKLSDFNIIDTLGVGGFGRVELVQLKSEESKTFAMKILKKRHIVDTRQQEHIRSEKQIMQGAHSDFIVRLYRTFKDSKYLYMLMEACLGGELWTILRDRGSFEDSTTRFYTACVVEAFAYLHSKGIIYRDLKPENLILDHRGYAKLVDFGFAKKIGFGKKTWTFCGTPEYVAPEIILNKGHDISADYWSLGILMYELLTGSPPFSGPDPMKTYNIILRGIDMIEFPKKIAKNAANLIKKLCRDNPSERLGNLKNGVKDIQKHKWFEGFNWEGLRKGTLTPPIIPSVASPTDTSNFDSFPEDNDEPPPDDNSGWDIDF
Conditions: at 0.1 µM.

For assay [5], the target named is T3, cGMP-dependent protein kinase 1 (Homo sapiens). The following applies: at 1 µM.
The target in assay [6] is T4, cGMP-dependent protein kinase 2 (Homo sapiens) (UniProt Q13237).
T4 sequence (whole entry): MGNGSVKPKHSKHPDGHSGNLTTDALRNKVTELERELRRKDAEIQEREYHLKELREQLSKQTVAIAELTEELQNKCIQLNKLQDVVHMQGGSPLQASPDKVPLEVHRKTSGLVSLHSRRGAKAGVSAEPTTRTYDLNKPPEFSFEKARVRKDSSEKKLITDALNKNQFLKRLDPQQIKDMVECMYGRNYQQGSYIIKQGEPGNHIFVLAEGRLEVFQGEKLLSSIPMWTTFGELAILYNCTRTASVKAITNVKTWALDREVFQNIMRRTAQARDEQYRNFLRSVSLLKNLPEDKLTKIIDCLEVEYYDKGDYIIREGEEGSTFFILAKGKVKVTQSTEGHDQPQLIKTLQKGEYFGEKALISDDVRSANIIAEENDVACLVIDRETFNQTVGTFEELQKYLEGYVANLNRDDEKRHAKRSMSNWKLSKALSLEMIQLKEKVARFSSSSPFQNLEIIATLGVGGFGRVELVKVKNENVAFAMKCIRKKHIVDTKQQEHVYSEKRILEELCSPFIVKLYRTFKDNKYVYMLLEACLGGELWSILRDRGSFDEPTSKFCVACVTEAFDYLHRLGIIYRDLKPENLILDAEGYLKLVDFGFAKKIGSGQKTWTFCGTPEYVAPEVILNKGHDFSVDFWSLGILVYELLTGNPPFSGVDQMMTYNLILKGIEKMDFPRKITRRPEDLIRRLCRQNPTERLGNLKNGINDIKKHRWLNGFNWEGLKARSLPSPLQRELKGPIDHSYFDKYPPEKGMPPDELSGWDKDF
The following applies: at 0.1 µM.

In assay [7] the target is T4, cGMP-dependent protein kinase 2 (Homo sapiens). The following applies: at 1 µM.
The target in assay [8] is T5, cAMP-dependent protein kinase catalytic subunit PRKX (Homo sapiens) (UniProt P51817).
T5 sequence (whole entry): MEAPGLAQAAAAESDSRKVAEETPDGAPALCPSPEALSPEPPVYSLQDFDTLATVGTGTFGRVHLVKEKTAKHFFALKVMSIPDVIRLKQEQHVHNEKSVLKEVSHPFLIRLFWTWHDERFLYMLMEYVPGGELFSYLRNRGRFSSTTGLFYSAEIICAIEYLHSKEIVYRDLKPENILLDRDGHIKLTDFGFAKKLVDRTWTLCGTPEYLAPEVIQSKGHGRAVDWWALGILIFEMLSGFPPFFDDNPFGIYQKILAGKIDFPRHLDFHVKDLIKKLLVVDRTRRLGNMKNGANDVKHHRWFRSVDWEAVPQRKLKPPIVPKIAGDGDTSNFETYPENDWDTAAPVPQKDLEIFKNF
The following applies: at 0.1 µM.

Assay [9] addresses T5, cAMP-dependent protein kinase catalytic subunit PRKX (Homo sapiens). The following applies: at 1 µM.
Assay [10] deals with Rho-associated protein kinase 1 (Homo sapiens) (UniProt Q13464). The following applies: at 0.1 µM.
For assay [11] the target is unchanged. Conditions: at 1 µM.
Assay [12] deals with Rho-associated protein kinase 2 (Homo sapiens) (UniProt O75116). Conditions: at 0.1 µM.
Assay [13] shares this target. Conditions: at 1 µM.
For assay [14], the target named is Ribosomal protein S6 kinase alpha-1 (Homo sapiens) (UniProt Q15418). Conditions: at 0.1 µM.
For assay [15] the target is unchanged. The following applies: at 1 µM.
The target of assay [16] is Ribosomal protein S6 kinase alpha-3 (Homo sapiens) (UniProt P51812). The following applies: at 0.1 µM.
Assay [17] shares this target. Conditions: at 1 µM.
Assay [18] concerns the target Ribosomal protein S6 kinase alpha-2 (Homo sapiens) (UniProt Q15349). Conditions: at 0.1 µM.
For assay [19] the target is unchanged. Conditions: at 1 µM.
For assay [20], the target named is Ribosomal protein S6 kinase alpha-6 (Homo sapiens) (UniProt Q9UK32). Conditions: at 0.1 µM.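 Also: reported value is the mean inhibition of RSK4, from the GSK PKIS kinase inhibitor screen.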

“And” between values parts separate entries of the source, which are not always exact repeats. Equal values may be shown once.

Ribosomal protein S6 kinase alpha-2 (Homo sapiens), sequence (Q15349 whole entry): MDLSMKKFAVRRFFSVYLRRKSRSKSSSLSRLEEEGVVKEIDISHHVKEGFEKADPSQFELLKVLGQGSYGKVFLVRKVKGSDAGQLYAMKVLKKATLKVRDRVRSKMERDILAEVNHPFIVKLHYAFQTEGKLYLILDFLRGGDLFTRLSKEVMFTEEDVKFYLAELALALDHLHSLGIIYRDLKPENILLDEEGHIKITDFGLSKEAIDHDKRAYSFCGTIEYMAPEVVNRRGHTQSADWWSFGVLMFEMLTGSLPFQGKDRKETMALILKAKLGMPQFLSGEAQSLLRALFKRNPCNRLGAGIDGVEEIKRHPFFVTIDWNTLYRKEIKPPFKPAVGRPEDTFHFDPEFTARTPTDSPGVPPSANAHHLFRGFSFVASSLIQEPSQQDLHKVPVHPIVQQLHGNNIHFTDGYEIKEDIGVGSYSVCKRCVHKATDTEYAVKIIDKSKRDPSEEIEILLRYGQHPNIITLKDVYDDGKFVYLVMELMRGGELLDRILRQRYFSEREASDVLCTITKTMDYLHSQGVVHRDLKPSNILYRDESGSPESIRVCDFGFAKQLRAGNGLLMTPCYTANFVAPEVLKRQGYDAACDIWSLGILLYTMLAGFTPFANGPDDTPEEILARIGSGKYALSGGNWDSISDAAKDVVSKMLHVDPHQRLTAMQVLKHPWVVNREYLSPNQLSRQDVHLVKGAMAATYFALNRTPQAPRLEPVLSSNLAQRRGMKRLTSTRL
Ribosomal protein S6 kinase alpha-6 (Homo sapiens), sequence (Q9UK32 whole entry): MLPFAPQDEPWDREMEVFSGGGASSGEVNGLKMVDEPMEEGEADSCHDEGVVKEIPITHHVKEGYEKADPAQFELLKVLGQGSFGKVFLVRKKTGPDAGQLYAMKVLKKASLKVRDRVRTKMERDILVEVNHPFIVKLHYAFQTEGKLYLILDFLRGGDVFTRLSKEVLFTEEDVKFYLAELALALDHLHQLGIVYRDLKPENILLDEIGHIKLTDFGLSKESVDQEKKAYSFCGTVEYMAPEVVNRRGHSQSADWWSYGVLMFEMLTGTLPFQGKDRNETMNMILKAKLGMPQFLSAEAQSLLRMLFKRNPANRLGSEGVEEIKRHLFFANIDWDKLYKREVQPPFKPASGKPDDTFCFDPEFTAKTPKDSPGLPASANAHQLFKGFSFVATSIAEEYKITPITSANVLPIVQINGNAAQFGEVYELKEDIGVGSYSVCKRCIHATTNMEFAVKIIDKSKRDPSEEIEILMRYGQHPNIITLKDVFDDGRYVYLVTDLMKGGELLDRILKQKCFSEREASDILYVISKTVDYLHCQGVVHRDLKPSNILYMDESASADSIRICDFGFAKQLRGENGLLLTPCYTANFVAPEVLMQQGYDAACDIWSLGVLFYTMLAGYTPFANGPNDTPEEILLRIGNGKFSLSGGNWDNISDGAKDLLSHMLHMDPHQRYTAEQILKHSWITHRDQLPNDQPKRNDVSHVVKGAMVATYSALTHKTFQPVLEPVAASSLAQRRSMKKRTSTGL
Rho-associated protein kinase 1 (Homo sapiens), sequence (Q13464 2-1354 limits assumed): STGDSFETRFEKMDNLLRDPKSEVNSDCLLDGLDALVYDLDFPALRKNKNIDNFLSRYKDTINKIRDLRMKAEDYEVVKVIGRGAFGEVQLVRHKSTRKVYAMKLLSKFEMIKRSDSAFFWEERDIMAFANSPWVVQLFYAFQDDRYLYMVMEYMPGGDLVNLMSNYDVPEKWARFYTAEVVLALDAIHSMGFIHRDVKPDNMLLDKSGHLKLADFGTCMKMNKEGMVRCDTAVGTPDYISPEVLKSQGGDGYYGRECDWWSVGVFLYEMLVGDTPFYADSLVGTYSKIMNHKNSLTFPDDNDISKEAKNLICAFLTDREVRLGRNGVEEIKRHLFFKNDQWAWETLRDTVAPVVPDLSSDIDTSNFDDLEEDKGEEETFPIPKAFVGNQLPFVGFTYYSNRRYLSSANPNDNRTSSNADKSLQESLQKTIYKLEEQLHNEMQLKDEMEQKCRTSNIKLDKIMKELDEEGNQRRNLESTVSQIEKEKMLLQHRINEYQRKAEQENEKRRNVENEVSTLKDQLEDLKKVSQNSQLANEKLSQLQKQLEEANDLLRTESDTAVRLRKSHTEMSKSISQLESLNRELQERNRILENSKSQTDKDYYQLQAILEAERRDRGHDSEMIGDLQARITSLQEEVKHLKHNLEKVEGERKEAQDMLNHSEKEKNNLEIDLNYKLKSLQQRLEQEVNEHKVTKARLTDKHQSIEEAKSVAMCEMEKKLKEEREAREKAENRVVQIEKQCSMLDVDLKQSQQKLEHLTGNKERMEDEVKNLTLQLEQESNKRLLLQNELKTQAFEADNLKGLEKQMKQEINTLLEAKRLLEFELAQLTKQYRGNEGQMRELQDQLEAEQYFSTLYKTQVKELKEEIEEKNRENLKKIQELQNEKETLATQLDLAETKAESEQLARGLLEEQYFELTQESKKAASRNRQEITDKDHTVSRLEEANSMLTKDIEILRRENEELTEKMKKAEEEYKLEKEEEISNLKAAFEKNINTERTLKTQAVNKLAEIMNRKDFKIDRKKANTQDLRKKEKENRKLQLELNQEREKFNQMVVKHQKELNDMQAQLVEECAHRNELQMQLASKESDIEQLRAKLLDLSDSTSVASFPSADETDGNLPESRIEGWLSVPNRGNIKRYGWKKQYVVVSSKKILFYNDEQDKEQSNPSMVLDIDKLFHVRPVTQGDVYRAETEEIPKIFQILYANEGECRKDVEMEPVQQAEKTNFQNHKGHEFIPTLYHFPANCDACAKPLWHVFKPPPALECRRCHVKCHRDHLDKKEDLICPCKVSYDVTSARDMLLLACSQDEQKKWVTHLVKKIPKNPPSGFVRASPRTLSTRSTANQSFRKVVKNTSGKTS
Rho-associated protein kinase 2 (Homo sapiens), sequence (O75116 whole entry, looked up): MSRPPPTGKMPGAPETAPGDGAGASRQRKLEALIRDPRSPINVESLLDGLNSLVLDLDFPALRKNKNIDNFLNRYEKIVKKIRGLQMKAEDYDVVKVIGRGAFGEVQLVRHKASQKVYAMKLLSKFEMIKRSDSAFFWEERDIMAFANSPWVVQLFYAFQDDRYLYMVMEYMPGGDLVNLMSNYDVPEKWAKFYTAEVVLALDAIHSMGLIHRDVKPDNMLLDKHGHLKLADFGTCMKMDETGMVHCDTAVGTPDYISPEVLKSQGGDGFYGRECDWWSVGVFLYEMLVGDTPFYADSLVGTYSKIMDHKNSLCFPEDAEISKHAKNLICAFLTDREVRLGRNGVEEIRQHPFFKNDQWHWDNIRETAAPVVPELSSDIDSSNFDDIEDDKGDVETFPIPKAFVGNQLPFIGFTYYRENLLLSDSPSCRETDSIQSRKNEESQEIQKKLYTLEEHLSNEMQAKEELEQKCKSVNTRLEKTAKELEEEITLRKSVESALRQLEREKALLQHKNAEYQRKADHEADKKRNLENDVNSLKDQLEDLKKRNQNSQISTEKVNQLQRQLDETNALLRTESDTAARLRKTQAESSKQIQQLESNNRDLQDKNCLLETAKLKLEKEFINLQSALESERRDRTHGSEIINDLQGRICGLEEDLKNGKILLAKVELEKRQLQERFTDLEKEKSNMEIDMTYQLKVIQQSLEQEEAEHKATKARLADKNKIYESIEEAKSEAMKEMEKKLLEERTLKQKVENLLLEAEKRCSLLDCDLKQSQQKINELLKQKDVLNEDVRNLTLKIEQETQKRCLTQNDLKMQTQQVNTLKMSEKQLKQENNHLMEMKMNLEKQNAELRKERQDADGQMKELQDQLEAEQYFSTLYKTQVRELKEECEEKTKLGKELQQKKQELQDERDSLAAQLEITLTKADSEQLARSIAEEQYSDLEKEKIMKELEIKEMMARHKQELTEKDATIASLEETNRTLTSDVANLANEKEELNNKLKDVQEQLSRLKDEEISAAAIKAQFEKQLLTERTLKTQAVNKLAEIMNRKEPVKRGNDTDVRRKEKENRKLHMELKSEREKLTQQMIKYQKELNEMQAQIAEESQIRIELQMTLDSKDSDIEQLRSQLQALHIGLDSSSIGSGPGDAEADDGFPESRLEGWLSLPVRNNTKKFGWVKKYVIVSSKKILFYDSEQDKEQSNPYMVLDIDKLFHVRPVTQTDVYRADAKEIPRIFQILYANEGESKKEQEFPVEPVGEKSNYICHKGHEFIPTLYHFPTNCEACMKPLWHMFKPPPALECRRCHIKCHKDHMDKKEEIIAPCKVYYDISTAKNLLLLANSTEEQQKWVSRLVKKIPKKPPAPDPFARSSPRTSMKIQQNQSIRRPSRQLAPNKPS
Ribosomal protein S6 kinase alpha-1 (Homo sapiens), sequence (Q15418 whole entry): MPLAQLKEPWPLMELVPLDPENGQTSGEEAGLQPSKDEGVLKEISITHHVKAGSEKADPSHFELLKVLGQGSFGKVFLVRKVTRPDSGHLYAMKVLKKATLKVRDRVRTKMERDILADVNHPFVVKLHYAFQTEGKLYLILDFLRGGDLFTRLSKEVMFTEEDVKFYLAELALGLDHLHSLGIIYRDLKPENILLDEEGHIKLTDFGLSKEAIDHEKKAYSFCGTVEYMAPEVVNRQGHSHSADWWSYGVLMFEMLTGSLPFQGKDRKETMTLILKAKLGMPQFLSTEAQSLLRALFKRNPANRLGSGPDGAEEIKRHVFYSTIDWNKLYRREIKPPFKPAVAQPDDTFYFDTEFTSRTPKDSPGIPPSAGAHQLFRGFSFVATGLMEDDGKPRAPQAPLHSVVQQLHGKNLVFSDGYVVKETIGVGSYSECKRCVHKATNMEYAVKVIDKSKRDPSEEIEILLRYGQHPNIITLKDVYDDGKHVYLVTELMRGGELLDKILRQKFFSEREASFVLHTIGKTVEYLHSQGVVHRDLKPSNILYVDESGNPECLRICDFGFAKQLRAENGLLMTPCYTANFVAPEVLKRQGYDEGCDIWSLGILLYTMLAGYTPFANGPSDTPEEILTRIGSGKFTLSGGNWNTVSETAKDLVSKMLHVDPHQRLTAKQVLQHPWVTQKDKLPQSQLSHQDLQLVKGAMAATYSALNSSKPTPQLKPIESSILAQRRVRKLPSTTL

What is called inhibition is the relative decrease from the control value, in per cent. Take `Nc1ncnc2occ(-c3ccc(NC(=O)Nc4cc(C(F)(F)F)ccc4F)cc3)c12`: the inhibition in [1] is 1.3% and 0.14%; in [2] it was 2.15% and -1.96%; in assay [3], 1.95% and -2.28%; in assay [4], 2.47% and 0.31%; in assay [5] it was 1.42% and 0.75%; in [6], 1.4% and 0.27%. Further, the inhibition in assay [7] is 2.16% and 1.02%; in assay [8], 0.81% and 0.1%; in assay [9], -1.13% and -0.05%; in assay [10], 1.07% and 0.31%; in [11], 10.2% and 6.77%; in [12], 7.01% and 2.27%. The inhibition in assay [13] is 40% and 27.8%; in assay [14], 9.06% and 4.67%; in assay [15], 46.6% and 34.2%; in assay [16] it was 3.22% and 1.04%; in [17] it was 22.5% and 15.8%; in assay [18], 9.18% and 5.3%. Also, the inhibition is 51.1% and 37.7% in [19]; -2.74% and 0.37% in [20].

For the compound `Cc1c2ccc(N(C)c3ccnc(Nc4cccc(S(N)(=O)=O)c4)n3)cc2nn1C`, the inhibition was 0.98% in [1]; 2.69% in [2]; 2.71% in assay [3]; 3.15% in assay [4]; 5.31% in assay [5]; 2.54% in assay [6]. In addition, the inhibition in assay [7] stood at 4.29%; in assay [8], 2.29%; in assay [9], 1.21%; in [10], 1.12%; in [11] it was 1.97%; in [12] it was 2.24%. In addition, the inhibition amounted to 2.37% in assay [13]; 2% in assay [14]; 3.33% in [15]; 1.97% in assay [16]; 3.86% in assay [17]; 3.56% in assay [18]. In addition, the inhibition in [19] was 5.15%; in assay [20], 2.42%.

As to `CNC(=O)c1ncccc1Nc1nc(Nc2cc3c(cc2OC)CCCN3C(=O)CN(C)C)nc2[nH]ccc12`, the inhibition came out at 41.6% in assay [1]; 9.65% in assay [2]; 55.3% in [3]; 1.9% in [4]; 7.42% in assay [5]; 3.34% in [6]. Further, the inhibition in [7] worked out at 5.86%; in assay [8], 1.64%; in assay [9], 1.14%; in assay [10], 1.58%; in assay [11], 8.73%; in assay [12] it was 3.75%. Further, the inhibition worked out at 8.67% in assay [13]; 5.58% in assay [14]; 25.8% in [15]; 2.99% in [16]; 14.5% in assay [17]; 3.13% in assay [18]. The inhibition stood at 7.32% in assay [19] and 3.92% in [20].

`COc1cccc(-n2ncc3c(N/N=C/c4ccc(C(=O)NCCN(C)C)cc4)ncnc32)c1`: the inhibition in [1] worked out at 6.33%; in assay [2], 2.63%; in [3], 4.71%; in assay [4] it was 2.79%; in [5] it was 1.97%; in assay [6], 4.28%. The inhibition in [7] turned out to be 20.5%; in assay [8], 1.32%; in [9], 5.04%; in assay [10], 3.7%; in assay [11], 7.32%; in [12] it was 5.29%. The inhibition in assay [13] is 9.45%; in assay [14] it was 1.48%; in assay [15], 6.32%; in assay [16] it was 0.89%; in [17], 5.65%; in [18] it was 1.89%. In addition, the inhibition in [19] worked out at 8.18%; in assay [20] it was 2.38%.
